Assay outcomes from PubChem BioAssay.
ATXN2 expr inh: Primary qHTS for Inhibitors of ATXN expression; 0.72% of 360,000 active; Potency, µM (top dose mostly 57 µM), without a hit: top-dose activity change, negative = inhibition, most hits filed as inhibitors; HEK-293 ATXN2-luciferase reporter, luminescence, 24 h; AID 1745845, 2022; also: potency is read from the fitted curve at half-maximal effect; % is scaled to controls: 0 for no effect and ±100 for the full control effect; nearly all actives have a fitted effect of over 55% in size
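qHTS (up to 57 uM final) was run with 24 h compound exposure of reporter cells at 37 °C. Each well was multiplexed: SteadyGlo luminescence measured ATXN2-luciferase expression after a fluorogenic Gly-Phe-AFC viability readout (25 uM final).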
D3 ag: qHTS of D3 Dopamine Receptor Agonist: qHTS | D3R DiscoveRx beta-arrestin cells, luminescence, 90 min | max activation, % | 0.58% of 410,000 active; in the data active = max activation above about 30%; also: 0% is about no effect
Target sequence (P35462 whole entry, looked up): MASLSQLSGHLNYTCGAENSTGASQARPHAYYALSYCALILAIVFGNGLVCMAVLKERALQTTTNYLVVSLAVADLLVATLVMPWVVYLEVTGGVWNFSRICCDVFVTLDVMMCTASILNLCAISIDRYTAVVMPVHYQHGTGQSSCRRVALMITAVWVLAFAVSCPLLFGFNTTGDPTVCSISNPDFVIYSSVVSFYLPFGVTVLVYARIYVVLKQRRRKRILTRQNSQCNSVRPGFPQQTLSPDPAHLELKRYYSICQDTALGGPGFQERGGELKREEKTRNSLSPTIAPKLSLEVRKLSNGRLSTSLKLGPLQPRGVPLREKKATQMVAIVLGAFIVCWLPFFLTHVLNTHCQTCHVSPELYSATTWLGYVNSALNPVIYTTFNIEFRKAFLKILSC
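Agonist-mode cell screen: cells plated at 1500/well and incubated overnight at 37 °C, then exposed to library compounds for 90 min at 37 °C. Detection reagent was added for 30–60 min at room temperature, and luminescence was read.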
D3 antag: qHTS of D3 Dopamine Receptor Antagonist: qHTS. D(3) dopamine receptor (Homo sapiens), P35462. D3R cells, DiscoveRx beta-arrestin luminescence, antagonist mode; hits give low values. max response, negative = inhibition, %. 2.5% of 360,000 active. AID 652054, 2013; in the data active = max response below about -50%; inconclusive = no clear call, values can overlap the other calls; also: % is scaled to controls: 0 for no effect and ±100 for the full control effect
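Cells expressing the human receptor were seeded at 1500 cells/well, incubated overnight at 37 degrees C in 5% CO2, then exposed to library compounds with dopamine controls for 90 minutes at 37 degrees C before luminescent detection.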
S2 tox: Viability Counterscreen for Primary qHTS for Inhibitors of ATXN expression; S2 cells (HEK-293 line with an ATXN2-luciferase reporter) viability, CellTiter-Fluor protease fluorescence, 24 h; Potency, µM (highest dose often 56.7 µM), actives largely listed as cytotoxic; 0.49% of 400,000 active; AID 651635, 2014; also: potency is read from the fitted curve at half-maximal effect; nearly all actives have a fitted effect of over 40% in size
a7 integrin act: qHTS for Activators of Integrin-Mediated Alleviation for Muscular Dystrophy; alpha7betagal myoblasts, beta-gal FDG fluorescence, 48 h; 0.064% of 350,000 active; Potency, µM (highest dose often 38.3 µM), inactives show at the highest dose activation, most hits filed as activators; AID 624291, 2012;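 also: potency is read from the fitted curve at half-maximal effect; 100% = response of the positive control SU9516; nearly all actives have a fitted effect of over 60% in size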
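Alpha7betagal+/- myoblasts (passage 13) were plated 16-24 hr, then exposed to compounds (1:260 dilution of DMSO stock) for 48 hours at 37C. After MPER lysis, β-galactosidase reporter activity was read as FDG fluorescence (ex 480/em 540) after 30 minutes.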
IL1B secr inh: qHTS for Inhibitors of Inflammasome Signaling: IL-1-beta AlphaLISA Primary Screen; THP-1 LPS/ATP IL-1B secretion, AlphaLISA, 16 h; hits give low values; activity change, % at 57.5 µM; 4.7% of 360,000 active; AID 743279, 2014; in the data active = activity change below about -50%; inconclusive = mostly about -30% to -49%; also: % is scaled to controls: 0 for no effect and ±100 for the full control effect
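THP-1 cells pretreated 1 hr with compounds (up to 57.5 uM final), then stimulated with LPS (250 ng/mL final) plus ATP (1.25 mM final); secreted IL-1B measured by AlphaLISA after 16 hr, decreased signal indicating inhibition.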
* marks the source's active call; other numbers are inactive results; i = inactive; ? = inconclusive; . = not tested or not shown; [ ] = another dose, or the depositor's remark. The list is not random: actives were taken first. Their share in the collection is about 7%. Unless noted, calls follow the shape of the dose curve; as a rule, active = well fitted curve in the direction sought with a large enough effect; inconclusive = small, poorly fitted or top-dose-only effect, or another doubt; inactive = no such curve, though single readings can be large; an effect the other way counts as inactive or inconclusive.

SMILES | ATXN2 expr inh | D3 ag | D3 antag | S2 tox | a7 integrin act | IL1B secr inh
CCC(CC)NC(=O)COC(=O)c1ccc2c(c1)C(=O)N(Cc1ccco1)C2=O | 9% | -5 | -1 | i | 5% | 2
N#Cc1ccccc1OCc1cn(CC(=O)c2ccc(O)cc2)nn1 | 23% | -12 | -73* | i | 7% | 9
COc1cc(-c2cc(NC=O)c3ncc(-c4ccc(C(C)=O)cc4)n3c2)cc(OC)c1OC | 0% | -2 | 7 | i | . | -59*
COc1cc(OC)cc(-c2nnc(SCc3c(F)cccc3Cl)o2)c1 | 51% | 21 | 25 | i | -33% | -60*
Cc1nc2c(OCc3ccc(C#N)cc3)cccn2c1N(C)Cc1cccs1 | ? | 5 | 81 | i | . | ?
CCCCCSc1nncc(=O)[nH]1 | -2% | -5 | 24 | i | 14% | 1
O=C(Nc1ccc(Nc2ccccc2)cc1)c1ccc(Cl)cc1 | . | 3 | 16 | i | -28% | -62*
COC(=O)CN(c1cc(OC)ccc1OC)S(=O)(=O)c1ccc(OC)c(OC)c1 | 0% | -10 | -16 | i | 6% | -25
CN(C)CCCN(Cc1ccccc1)C(=S)Nc1ccc(F)c(Cl)c1 | ? | -7 | -15 | i | -66% | ?
Cc1ccc(OCC(=O)N2CCN(c3nnc(-c4ccccc4)c4ccccc34)CC2)cc1 | ? | 24 | 13 | i | -7% | -73*
CC(C)OCc1cc(CN2CCN(c3ccccc3)CC2)c(O)c2ncccc12 | 1.3µM* | -20 | . | ? | . | .
CC1CCN(CC(O)COc2ccc(-c3ccccc3)cc2)CC1 (centres undefined) | ? | -16 | -73* | i | ? | -29
O=C(CSc1nc2ccccc2[nH]1)N1CCCCC1 | 5% | -16 | -96* | i | -1% | 0
COc1ccc(NC(=O)c2cc3c(-c4ccccc4F)nn(C)c3s2)c(OC)c1 | -20% | 41* | . | i | . | .
CN(C)CCCN(C(=O)c1ccc([N+](=O)[O-])s1)c1nc2cc3c(cc2s1)OCCO3 | -24% | -6 | -13 | ? | -66% | -96*
Cc1cccc(C)c1NC(=O)NCCCN1CCN(c2ccccc2)CC1 | -2% | 38* | ? | i | 24% | 0
O=C(c1ccc(F)cc1)C(CN1CCOCC1)c1ccccc1 (centres undefined) | ? | -11 | ? | . | -15% | -64*
Cc1ccc(-n2c(C)cc(C(=O)COC(=O)c3c(C)noc3C)c2C)cc1 | 27% | 2 | 8 | i | -15%[7.66 µM] | -58*
O=C(c1ccc(Cl)cc1)c1c[nH]c(C(=O)C(Cl)(Cl)Cl)c1 | -22% | -14 | 5 | i | -19% | -112*
CCN(CC)CCNCc1cc(Br)ccc1OCC(=O)NCc1ccccc1 | . | -9 | -8 | i | -48% | -12
CCOc1ccc(OCC)c(S(=O)(=O)N2CCC(C)CC2)c1 | -1% | 11 | -17 | i | -11% | -7
O=C(NCc1ccncc1)c1ccc(OCc2ccccc2)cc1 | -14% | 3 | 27 | ? | 12% | -20
CNc1ccc2ncc(-c3ccc(OC)c(OC)c3)n2n1 | 31% | 1 | 17 | i | . | -66*
Cc1cccc(NC(=O)c2cnn3ccccc23)c1C | 0% | -6 | -17 | ? | 29% | -53*
O=C(CCc1ccccc1)NNC(=S)NC(=O)c1ccccc1 | ? | -8 | 0 | i | -14% | 0
SMILES | ATXN2 expr inh | D3 ag | D3 antag | S2 tox | a7 integrin act | IL1B secr inh
O=C(CCN1C(=O)/C(=C/c2ccc(F)cc2)SC1=S)N[C@@H](CO)Cc1ccccc1 | . | -3 | 17 | i | -65% | -52*
COc1ccc(C(=O)CCN2CCN(c3ccc(OC)cc3)CC2)cc1 | -7% | -31 | -15 | i | -30% | -101*
COC(=O)CCCNC(=O)c1ccc(OC2CCN(CCc3ccccc3)CC2)cc1 | . | -3 | -26 | i | 0% | -5
CC1(C(=O)NS(=O)(=O)c2ccc(Cl)cc2)CCN1C(=O)CCc1ccc(Cl)cc1Cl (centres undefined) | -5% | -15 | -52* | i | . | 36
CCOc1ccc(-c2c(=O)n(OCc3ccc([N+](=O)[O-])cc3)c3ccccc3[n+]2[O-])c(OCC)c1 | 1% | 6 | 9 | i | 28% | 19
CC(C)N=C(NS(=O)(=O)c1ccccc1)C(Cl)(Cl)Cl | ? | 9 | 17 | ? | -4% | -96*
COc1ccc(-c2nnc(SCC(=O)NCC3CCCO3)o2)cc1 (centres undefined) | 1% | 2 | 8 | i | ? | 21
COC(=O)c1c(NC(=O)Cc2ccccc2)sc2c1CCN(C(C)C)C2 | -28% | -11 | ? | ? | -1% | ?
CC(C)(C)C(=O)N1CCN(C(c2ccccc2)c2ccccc2)CC1 | -13% | 4 | -9 | i | -4% | -15
COCCn1c(SCC(=O)N2CCOCC2)nc2ccccc2c1=O | 5% | -2 | -2 | i | -21% | -9
CCc1ccc(-n2c(-c3ccccc3)c(C)n3c4c(=O)n(C)c(=O)n(C)c4nc23)cc1 | 5% | -4 | . | i | . | .
CCc1ccc(C(=O)OCC(=O)N2CCCCCC2)cc1 | 18% | -1 | -5 | i | -5% | -9
CC(Oc1ccccc1)C(=O)Nc1ccc(NC(=O)c2ccccc2)cc1 (centres undefined) | -11% | -8 | ? | i | 17% | 0
C=CCn1c(C)cc(C(=O)CSc2nc3ccccc3[nH]2)c1C | ? | 18 | 36 | ? | -55% | -65*
COc1cc2c(cc1OC)CN(c1nc(CN3CCOCC3)nc3sc4c(c13)CCCC4)CC2 | -24% | -5 | 0 | ? | -40% | -66*
Cc1ccc(NC(=O)c2ccc(C)cc2)cc1 | 27% | 11 | 9 | i | 3% | -2
CCOC(=O)C(NC(=O)NCc1ccccc1)(OCC)C(F)(F)F (centres undefined) | -8% | -2 | 0 | i | -16% | 0
Cc1ccccc1-c1nc(CSc2nc3c(c(=O)[nH]2)CCC3)c(C)o1 | -18% | 30* | 189 | i | 30% | 25
